Experimental data published in ChEMBL document CHEMBL1157539, “Thousands of chemical starting points for antimalarial lead identification” (Nature, 2010).

Assays:
Format in all cases: functional
Plasmodium falciparum [1] = assay: GSK_TCMDC: Inhibition of Plasmodium falciparum 3D7 in whole red blood cells, using parasite LDH activity as an index of growth. Test compounds present at 2uM
Plasmodium falciparum [2] = assay: GSK_TCMDC: Inhibition of Plasmodium falciparum Dd2 in whole red blood cells, using parasite LDH activity as an index of growth. Test compounds present at 2uM
HepG2 = assay: GSK_TCMDC: Percent inhibition of human HepG2 cell line. Test compounds present at 10uM.

Row | Compound | Inhibition (Plasmodium falciparum [1]) [%] | Inhibition (Plasmodium falciparum [2]) [%] | Inhibition (HepG2) [%]
1 | CCOc1ccc(/C=C/C(=O)Nc2cccc3c2CCN(C)C3)cc1.Cl | 92 | 3 | 0
2 | Cl.N#Cc1cccc(NC(=O)Nc2ccc3c(c2)CCN(C2CCC2)CC3)c1 | 91 | 26 | 22
3 | Clc1ccc(-c2cc(-c3csc(NCCN4CCOCC4)n3)on2)c(Cl)c1 | 97 | 86 | 39
4 | O=c1cc(NCCC(CNCc2cc3ccccc3o2)NCc2cc(Br)cc(Br)c2)[nH]c2ccccc12 (configuration not stated) | 100 | 94 | 6
5 | CCOc1ccc(C(C)NC(=O)Nc2ccccc2)cc1OCC (configuration not stated) | 96 | 95 | 14
6 | CS(=O)(=O)NCCCNCc1cccc(-c2ccc(-c3nc4ccccc4[nH]3)s2)c1.O=C(O)C(F)(F)F | 90 | 0 | 24
7 | CCC1CN2CCc3c([nH]c4ccccc34)C2CC1CC1=NCCc2c1[nH]c1ccc(OC)cc21.Cl (configuration not stated) | 100 | 68 | 99
8 | O=C(O)C(F)(F)F.Oc1ccc(CCNc2nc(NCc3ccc4cc(Cl)ccc4c3)nc(N3CCNCC3)n2)cc1 | 92 | 38 | 14
9 | CN1CCN(CCCNCc2ccc(Nc3nccc(Nc4ccc(Oc5ccccc5)cc4)n3)cc2)CC1 | 100 | 9 | 17
10 | Cc1cnc(N2CCN(CC3CCN(C)CC3)CC2)nc1Oc1ccc(-n2ccnc2)cc1.O=C(O)C(F)(F)F | 99 | 66 | 9
11 | COc1ccccc1-c1cc(C(=O)N2CCN(S(=O)(=O)c3ccc(C)cc3)CC2)[nH]n1 | 88 | 88 | 0
12 | CCOC(=O)CN1Cc2cc(NCc3ccc4ccc5nc(C)[nH]c(=O)c5c4c3)ccc2C1=O | 84 | 91 | 40
13 | COc1cc(C(=O)NC2CC(C)(C)NC(C)(C)C2)ccc1-c1cc2cc(Cl)c(Cl)cc2[nH]1.O=C(O)C(F)(F)F | 99 | 31 | 41
14 | CC[C@H](C)CNC(=O)c1ccc(-c2cccc(CN3CCC(N4CCCC4)CC3)c2)nc1.O=C(O)C(F)(F)F | 91 | 7 | 0
15 | COc1ccc(NC(=O)/C=C/c2ccccc2Cl)cc1OCCN1CCC(N2CCCC2)CC1.O=C(O)C(=O)O | 100 | 23 | 22
16 | CS(=O)(=O)c1ccc(CCNCc2ccc(-c3ccc(CNC4Cc5ccccc5C4)cc3)nc2)cc1.O=C(O)C(F)(F)F | 100 | 80 | 18
17 | CN(C)c1ccc(OCCCCCCOc2ccccc2)cc1.Cl | 85 | 68 | 0
18 | Cc1cc(N[C@@H](Cc2ccccc2)C(=O)Nc2ccccc2)nc(NCCN2CCCC2)n1.O=C(O)C(F)(F)F | 94 | 0 | 8
19 | Cc1[nH]c(C)c(-c2ccc(OCc3ccccc3C(F)(F)F)nc2)c(=O)c1Br | 98 | 97 | 35
20 | COc1ccc2nccc([C@@H](O)CN3CCC(NC(=O)C(=Cc4ccc(Cl)cc4Cl)c4ccc(-c5ccccc5)cc4)CC3)c2c1 | 100 | 98 | 1

Row | Compound | Inhibition (Plasmodium falciparum [1]) [%] | Inhibition (Plasmodium falciparum [2]) [%] | Inhibition (HepG2) [%]
21 | Cn1cnc2c(Nc3ccncc3)nc(-c3ccc(OC(F)(F)F)cc3)nc21.O=C(O)C(F)(F)F | 100 | 65 | 28
22 | CC(=O)N(C)/N=C/[C@H](CCc1ccccc1)NC(=O)[C@H](CC(C)C)NC(=O)c1cccc(OCCN2CCOCC2)c1 | 89 | 65 | 5
23 | COc1ccc(C(=O)NC2CCN(c3ccnc4cc(Cl)ccc34)C2)cc1.O=C(O)C(F)(F)F (configuration not stated) | 100 | 100 | 31
24 | CC(C)C(NC(=O)Cc1cccc2ccccc12)C(=O)Nc1cccc(C#N)c1 (configuration not stated) | 92 | 91 | 0
25 | COc1ccc(NC(=O)c2ccc(Br)c(C)c2)cc1N1CCN(CCCc2c[nH]c3ccccc23)CC1 | 100 | 64 | 21
26 | Cl.NC1=NC(Cc2ccccc2)N(c2ccc(Cl)cc2)C(N)=N1 (configuration not stated) | 93 | 4 | 21
27 | O=c1sn(-c2csc3ccccc23)c2ccccc12 | 94 | 54 | 14
28 | Cc1cccc(-n2c(=O)c3c4c(sc3n3c(SCCC(C)C)nnc23)CCCC4)c1 | 90 | 8 | 0
29 | Cn1c(NC(=O)C2CCCN(C(=O)c3ccc(O)c(-c4ccc(Cl)c(Cl)c4)c3)C2)nc2ccccc21 (configuration not stated) | 98 | 99 | 0
30 | CC(C)CC(=O)N1CCNC[C@@H]1C(=O)NCCSCc1c(F)cccc1Cl.O=C(O)C(F)(F)F | 86 | 3 | 1
31 | COc1cc(C2=NN(S(=O)(=O)c3c(C)cc(C)cc3C)CCCC2)ccc1Cl | 85 | 76 | 9
32 | CCOc1cc(C2C(C(=O)OC(C)C)=C(C)NC3=C2C(=O)CC(c2ccc(Cl)cc2)C3)ccc1OC(C)=O (configuration not stated) | 90 | 20 | 16
33 | CS(=O)(=O)N1CC2(CCN(CCC(NC(=O)Nc3ccccc3)c3ccc(Cl)c(Cl)c3)CC2)c2ccccc21 (configuration not stated) | 99 | 72 | 23
34 | Br.CCCCCCCNCCNc1cc(C)nc2ccccc12 | 100 | 99 | 58
35 | CC(C)(C)c1nn(-c2ccc(Cl)cc2)c2[nH]c(=O)c(CNCc3ccc4c(c3)OCO4)cc12 | 100 | 98 | 15
36 | Cc1sc(N2CCN(C)CC2)nc1C(=O)Nc1ccc(F)cc1C(F)(F)F.O=C(O)C(F)(F)F | 92 | 63 | 7
37 | COc1ccc(-c2cccc(NC(=O)c3cccc(Cl)c3)c2)cc1CN(C)CCN(C)C.O=C(O)C(F)(F)F | 100 | 73 | 32
38 | CC(C)c1sc(N2CCN(C)CC2)nc1C(=O)NCCc1cccc(Cl)c1.O=C(O)C(F)(F)F | 91 | 15 | 9
39 | O=C(NCCN1CCOCC1)c1ccc(CNC(=O)c2ccc(O)c(-c3ccc(Cl)c(Cl)c3)c2)cc1 | 87 | 55 | 3
40 | Cc1cccc2nc(-c3ccc(-c4cccc(CNCc5cccc(N)c5)c4)cc3)[nH]c12.O=C(O)C(F)(F)F | 100 | 87 | 0

Row | Compound | Inhibition (Plasmodium falciparum [1]) [%] | Inhibition (Plasmodium falciparum [2]) [%] | Inhibition (HepG2) [%]
41 | COCCNCc1cccc(-c2cccc(CNC3CCN(Cc4ccccc4)CC3)c2)c1.O=C(O)C(F)(F)F | 100 | 99 | 28
42 | C=C[C@H]1CN(CCCCCCC)CC[C@H]1CC(O)Cc1ccnc2cc(O)c(OC)cc12.O=C(O)C(=O)O (some centres not stated) | 95 | 59 | 7
43 | Cc1cc(NC(=O)Nc2cccc(N(C)C)c2)c2ccccc2n1 | 97 | 95 | 0
44 | Cc1cc(C=C(P(=O)(OC(C)C)OC(C)C)P(=O)(OC(C)C)OC(C)C)c2ccccc2c1O | 85 | 54 | 15
45 | COc1cc2c(c(OC)c1[N+](=O)[O-])C=CC1(O2)N(C)c2ccc([N+](=O)[O-])cc2C1(C)C (configuration not stated) | 92 | 89 | 0
46 | COc1ccc(Cc2nc3c(n2C(C)=O)SC(c2ccc(Cl)c(Cl)c2)=NN3C(C)=O)cc1 | 94 | 22 | 0
47 | Cc1sc2nc(CSc3ccccc3)nc(N3CCN(CC(=O)N4CCCC4)CC3)c2c1C | 91 | 69 | 19
48 | COc1ccc(-c2nc(-c3ccc([N+](=O)[O-])cc3)no2)cc1OC | 96 | 0 | 14
49 | COC1CCC(C(=O)Nc2ccc(-c3cccc(-c4nc5cc(C(F)(F)F)ccc5[nH]4)c3)cc2)CC1 (configuration not stated) | 85 | 48 | 69
50 | COc1ccc(N2CCN(CCCCNC(=O)c3ccc(NC(=O)c4ccc(Cl)cc4)cc3)CC2)c(OC)c1.Cl | 97 | 22 | 25
51 | COc1ccc2nccc([C@@H](O)CN3CCC(NC(=O)/C=C/c4cccc(-c5ccccc5)c4)CC3)c2c1 | 98 | 83 | 12
52 | C=CCC(CC=C)N1C(=O)C(c2ccccc2)(c2ccccc2)N=C1N.O=CO | 98 | 97 | 35
53 | CCNc1cc(C(=O)N[C@@H](Cc2ccccc2)[C@H](O)CNC2(Cc3cccc(Cl)c3)CCC2)cc(N2CCCCS2(=O)=O)c1.Cl | 95 | 83 | 22
54 | CCCCCCN(CCCCCC)CC(O)c1cc(-c2ccc(Cl)cc2)nc2c(C)cc(C)cc12 (configuration not stated) | 98 | 98 | 27
55 | O[C@H]1[C@H](OCc2ccc(-c3ccccc3)cc2)CC[C@@H]1N1CCCCC1 | 96 | 100 | 9
56 | Cc1ccc2c(c1)nc(N)n2C[C@H](O)c1ccccc1 | 100 | 74 | 0
57 | Cc1nc(Nc2cc(Cl)ccc2O)nc(Nc2cc(Cl)ccc2O)c1[N+](=O)[O-] | 98 | 83 | 0
58 | Br.C/C=C/C=C/C1=NCCc2cc(OCCC)ccc21 | 87 | 40 | 0
59 | CCCNCc1ccc(-c2ccc(CN(CCOC)C(=O)COc3ccccc3Cl)cc2)nc1.O=C(O)C(F)(F)F | 96 | 29 | 0
